Experimental data: PubChem BioAssay AID2570 (National Center for Advancing Translational Sciences (NCATS), 2010)
Records with an inconclusive call do not appear. Activity calls are given as the source filed them. Calls follow the shape of the dose curve; as a rule, active = well fitted curve in the direction sought with a large enough effect; inconclusive = small, poorly fitted or top-dose-only effect, or another doubt; inactive = no such curve, though single readings can be large or run the other way.

biological target: Vasopressin V1b receptor (Homo sapiens) (UniProt P47901); assay: Counterscreen Concentration-Response Assay for Antagonists of the Neuropeptide S Receptor: Vasopressin Receptor Calcium Signal Transduction; settings: CHO-AVPR1B, vasopressin-stimulated calcium fluorescence, FDSS
Sequence (P47901 whole entry, looked up): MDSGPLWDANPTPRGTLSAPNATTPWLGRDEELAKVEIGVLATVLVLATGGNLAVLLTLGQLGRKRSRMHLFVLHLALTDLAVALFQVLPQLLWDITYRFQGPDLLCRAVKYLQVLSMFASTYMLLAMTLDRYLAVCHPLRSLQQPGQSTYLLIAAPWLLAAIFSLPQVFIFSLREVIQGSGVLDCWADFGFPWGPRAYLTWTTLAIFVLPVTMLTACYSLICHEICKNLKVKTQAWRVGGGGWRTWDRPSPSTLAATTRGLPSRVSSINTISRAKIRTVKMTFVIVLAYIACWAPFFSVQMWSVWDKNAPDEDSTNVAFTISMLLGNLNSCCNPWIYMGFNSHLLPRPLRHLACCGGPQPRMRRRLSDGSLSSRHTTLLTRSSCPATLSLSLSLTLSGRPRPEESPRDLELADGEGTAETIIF
Text: NIH Chemical Genomics Center [NCGC] NIH Molecular Libraries Probe Production centers Network [MLPCN] MLPCN Grant: X01-DA026210-01 Assay Submitter (PI): Heilig, Markus Alexander NCGC Assay Overview: Neuropeptide S receptor (NPSR), previously known as GPR154, is a recently de-orphanized G protein coupled receptor. Its endogenous ligand is the 20 amino acids peptide Neuropeptide S (NPS). […] NPS and its receptor are found in various tissues. Specifically they are highly expressed in brain areas that have been implicated in modulation of arousal, stress and anxiety. Central administration of NPS in mice produces an unusual profile of activity by inducing wakefulness and arousal, while at the same time suppressing anxiety. Therefore, NPSR may represent a novel drug target for the treatment of sleep and anxiety disorders. To identify NPSR antagonists, we developed a cell-based assay with transfected NPS receptor. NPS can stimulate the production of cAMP as well as release intracellular calcium in Chinese hamster ovary cells stably expressing NPS receptor. This change in intracellular calcium can be detected using a calcium indicator dye on a calcium imaging plate reader system (FDSS). To validate the specific action of compounds on the NPS receptor, a counterscreen was developed that tests compounds' antagonism of AVPR1B vasopressin receptor stimulation by vasopressin. […] shares 27% identity with the NPS receptor.
NCGC Assay Protocol Summary: A Chinese hamster ovary (CHO) cell line stably expressing human vasopressin receptor (AVPR1B) was maintained in F-12 Kaighn's media (Invitrogen, Carlsbad, CA, 21127) supplemented with 10 % FBS, 100 units/ml penicillin, 100 ug/ml streptomycin and 250 ug/ml geneticin at 37C, 5% CO2 in a humidified atmosphere. Before the assay, aliquots of cells were frozen and stored at -135C. The assay was performed on a FDSS-7000 kinetic plate reader in 1536-well format. The maximums of kinetic fluorescence responses were converted into text files using the instrument's software data export utility. Data for antagonist response were normalized to the controls for basal activity (DMSO only) and 100% inhibition (no signal). AC50 values were determined from concentration-response data modeled with the standard Hill equation. CHO-V1B 1536-well FDSS assay protocol: (1) Frozen CHO-V1B cells were thaw, washed once with fresh media and resuspended in F-12 Kaighn's media supplemented with 10 % FBS, 100 units/ml penicillin and 100 ug/ml streptomycin. Cells were plated at 3 ul/well (1200 cells) to black, clear-bottom, tissue-culture treated 1536-well plates, and then cultured at 37C, 5 % CO2 for 16 to 30 hours. (2) Add 3 ul of calcium dye (from High Performance PBX Calcium Assay Kit, BD Biosciences). The calcium dye was prepared according to the manufactory's instruction. (3) Incubation at 37C, 5 % CO2 for 60 min. (4) Add 23 nl/well of compound in DMSO solution. The final titration for each compound was between 0.6 nM and 46 uM. (5) Load plates to FDSS-7000. The following steps were performed on FDSS-7000. (6) Record fluorescent background (Ex 480 nm, Em 520-560 nm) for 10 s. (7) Add 2 ul of stimulation reagent (1X HBSS buffer, 0.1% BSA, 60 nM vasopressin). Record antagonist response (Ex 480 nm, Em 520-560 nm) for 180 s. Keywords: MLSMR, MLPCN, NIH Roadmap, qHTS, NCGC, NPS, Neuropeptide S Antagonists

Row | Compound | max response
1 | COc1cccc(C2c3c(ncn(-c4ccccc4SC)c3=N)Oc3ccc4ccccc4c32)c1 (stereo not given) | 14.8% (inactive)
2 | COc1ccc(C2c3ccc(OCc4ccccc4)cc3Oc3ncn(CCN4CCOCC4)c(=N)c32)cc1OC (stereo not given) | -15.2% (inactive)
3 | Nc1ncnc2c1C(c1ccccc1)c1c(ccc3ccccc13)O2 (stereo not given) | 4.27% (inactive)
4 | COc1ccc(C2c3c(N)nc(CCCc4ccccc4)nc3Oc3ccc4ccccc4c32)cc1OC (stereo not given) | -15.9% (inactive)
5 | COc1ccc(C2c3c(N)nc(CCc4ccccc4)nc3Oc3ccc4ccccc4c32)cc1OC (stereo not given) | -20.6% (inactive)
6 | COc1ccc(C2c3c(nc(CCCc4ccccc4)[nH]c3=O)Oc3ccc4ccccc4c32)cc1OC (stereo not given) | 12% (inactive)
7 | COc1ccc(C2c3c(ncn(CCN4CCOCC4)c3=N)Oc3ccc4ccccc4c32)cc1 (stereo not given) | -23.1% (inactive)
8 | COc1ccc(C2c3c(ncn(CCc4ccccc4)c3=N)Oc3ccc4ccccc4c32)cc1OC (stereo not given) | 7.55% (inactive)
9 | COc1cccc(C2c3c(ncn(-c4ccc(NC(C)=O)cc4)c3=N)Oc3ccc4ccccc4c32)c1 (stereo not given) | -34.2% (inactive)
10 | COc1cccc(C2c3c(ncn(-c4ccccc4Cl)c3=N)Oc3ccc4ccccc4c32)c1 (stereo not given) | 1.44% (inactive)
11 | COc1ccc(C2c3c(nc(C)[nH]c3=O)Oc3ccc4ccccc4c32)cc1OC (stereo not given) | -25.8% (inactive)
12 | Cc1c(P(=S)(c2ccccc2)c2ccccc2)c2ccccc2n1CCc1ccccc1 | -38.1% (inactive)
13 | N=c1c2c(ccn1CCc1ccccc1)Oc1ccc3ccccc3c1C2c1ccccc1 (stereo not given) | 11.4% (inactive)
14 | CCOc1ccc(C2c3c(ncn(-c4ccccc4)c3=N)Oc3ccc4ccccc4c32)cc1OCC (stereo not given) | -23.4% (inactive)
15 | COc1ccc(C2c3c(n(CCc4ccccc4)cnc3=N)Oc3ccc4ccccc4c32)cc1OC (stereo not given) | -53.4% (inactive)
16 | COc1cccc(C2c3c(ncn(-c4ccccn4)c3=N)Oc3ccc4ccccc4c32)c1 (stereo not given) | 29.6% (inactive)
17 | COc1cccc(C2c3c(ncn(-c4ccccc4C(C)(C)C)c3=N)Oc3ccc4ccccc4c32)c1 (stereo not given) | 9.94% (inactive)
18 | COc1cccc(C2c3c(ncn(-c4cccc(C)c4)c3=N)Oc3ccc4ccccc4c32)c1 (stereo not given) | -55.3% (inactive)
19 | COc1cccc(C2c3c(ncn(-c4cccc(C#N)c4)c3=N)Oc3ccc4ccccc4c32)c1 (stereo not given) | -10.9% (inactive)
20 | N=c1c2c(ccn1Cc1ccccc1)Oc1ccc3ccccc3c1C2c1ccccc1 (stereo not given) | 18.5% (inactive)

Row | Compound | max response
21 | COc1ccc(C2c3c(ncn(Cc4ccccc4)c3=N)Oc3ccc4ccccc4c32)cc1OC (stereo not given) | -10.2% (inactive)
22 | COc1cccc(C2c3c(ncn(-c4cccc(OC)c4)c3=N)Oc3ccc4ccccc4c32)c1 (stereo not given) | -13.6% (inactive)
23 | COc1cccc(C2c3c(ncn(-c4cccnc4)c3=N)Oc3ccc4ccccc4c32)c1 (stereo not given) | -4.29% (inactive)
24 | Cc1c(P(=S)(c2ccccc2)c2ccccc2)c2ccccc2n1CCCc1ccccc1 | 8.85% (inactive)
25 | N=c1c2c(ccn1CCCc1ccccc1)Oc1ccc3ccccc3c1C2c1ccccc1 (stereo not given) | -23.7% (inactive)
26 | Cc1c(P(=S)(c2ccccc2)c2ccccc2)[n+]2ccccc2n1CCCc1ccccc1 | -9.72% (inactive)
27 | Cc1c(P(=S)(c2ccccc2)c2ccccc2)[n+]2ccccc2n1C/C=C/c1ccccc1 | 1.44% (inactive)
28 | COc1cccc(C2c3c(ncn(-c4ccc(C#N)cc4)c3=N)Oc3ccc4ccccc4c32)c1 (stereo not given) | -46.5% (inactive)
29 | COc1cccc(C2c3c(ncn(-c4ccccc4C#N)c3=N)Oc3ccc4ccccc4c32)c1 (stereo not given) | 2.63% (inactive)
30 | COc1cccc(C2C(C#N)=C(NC(=O)NCc3ccccc3)Oc3ccc4ccccc4c32)c1 (stereo not given) | -21.8% (inactive)
31 | COc1ccc2c(c1)Oc1ncn(CCN3CCOCC3)c(=N)c1C2c1ccc(OC)c(OC)c1 (stereo not given) | -21.2% (inactive)
32 | O=C(c1ccccc1)N(C(=O)c1ccccc1)c1ncnc2c1C(c1ccccc1)c1c(ccc3ccccc13)O2 (stereo not given) | 12.9% (inactive)
33 | COc1ccc(C2c3c(ncn(CCN4CCOCC4)c3=N)Oc3ccc4ccccc4c32)cc1OC (stereo not given) | -15.6% (inactive)
34 | COc1cccc(C2C(C#N)=C(NC(=O)CCc3ccccc3)Oc3ccc4ccccc4c32)c1 (stereo not given) | 10.7% (inactive)
35 | COc1ccc(C2c3c(N)nc(Cc4ccccc4)nc3Oc3ccc4ccccc4c32)cc1OC (stereo not given) | -15.7% (inactive)
36 | COc1cccc(C2c3c(ncn(-c4ccccc4)c3=N)Oc3ccc4ccccc4c32)c1OC (stereo not given) | -5.77% (inactive)
37 | COc1ccc(C2c3c(nc(Cc4ccccc4)[nH]c3=O)Oc3ccc4ccccc4c32)cc1OC (stereo not given) | 14.7% (inactive)
38 | COc1ccc(C2C3=C(N=CN(CCN4CCOCC4)C3N)Oc3ccccc32)cc1OC (stereo not given) | 19.6% (inactive)
39 | COc1cccc(C2c3c(ncn(-c4ccccc4)c3=N)Oc3ccc4ccccc4c32)c1 (stereo not given) | -8.43% (inactive)
40 | CCOC(=O)c1ccc(-n2cnc3c(c2=N)C(c2cccc(OC)c2)c2c(ccc4ccccc24)O3)cc1 (stereo not given) | 17.2% (inactive)
